# Assay results: PubChem BioAssay (NCATS)
# Results filed as inconclusive are left out. Where a call stands in place of a potency, no number is given. The source made the active and inactive calls. Unless noted, calls follow the shape of the dose curve; as a rule, active = well fitted curve in the direction sought with a large enough effect; inconclusive = small, poorly fitted or top-dose-only effect, or another doubt; inactive = no such curve, though single readings can be large; an effect the other way counts as inactive or inconclusive.
# How the values were obtained:
# [1] = qHTS for Inhibitors of Plasmodium falciparum (DD2) proliferation (AID 504314);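 also: parasite DNA measured by SYBR Green fluorescence after red cell lysis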
# Procedure, shortened: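 Infected RBCs, 0.3% parasitemia, 2.5% Hct; compound 72 h, 37C/5% CO2; lyse + SYBR Green I, RT overnight, dark; read ex485/em535; normalize to DMSO and artemisinin 0.29 uM.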
# [2] = qHTS for Inhibitors of Plasmodium falciparum (GB4) proliferation (AID 504315); also: nearly all actives have a fitted effect of over 50% in size
# Procedure, shortened: (§1)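 Erythrocytes infected with P. falciparum line (0.3% parasitemia, 2.5% hematocrit final) incubated with compounds 72 h at 37 °C, 5% CO2; SYBR Green lysis buffer added, fluorescence read next day. Normalized to 0.29 uM artemisinin and DMSO.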
# [3] = qHTS for Inhibitors of Plasmodium falciparum (7G8) proliferation (AID 504316); also: series mostly up to about 6.7 µM; nearly all actives have a fitted effect of over 65% in size
# Procedure, shortened: as §1
# [4] = qHTS for Inhibitors of Plasmodium falciparum (CP250) proliferation (AID 504320)
# Procedure, shortened: as §1
# [5] = molecular target: 3',5'-cyclic-AMP phosphodiesterase 4B (Homo sapiens) (UniProt Q07343); test: qHTS Assay for Inhibitors of PDE-IV (AID 607; active = well fitted activation curve with a large enough effect in the main read-out, with a control signal flat, not every such curve was filed as active)
# Procedure, shortened: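 Cell-based read-out of cAMP via a modified cyclic nucleotide-gated channel and membrane potential dye (535/590 nm) in HEK293 cells expressing PDE4 endogenously. Compounds tested up to 22.9 uM final; 100 uM RO 20-1724 reference.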
# [6] = molecular target: Cytochrome P450 2D6 (Homo sapiens) (UniProt P10635); test: qHTS Assay for Inhibitors and Substrates of Cytochrome P450 2D6 (AID 891);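 also: luciferin methyl ether substrate demethylated by CYP2D6 with NADPH regeneration; nearly all actives have a fitted effect of over 60% in size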
# Procedure, shortened: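 Human CYP2D6 (5 nM) with 30 uM Luciferin-ME EGE (at Km) in 100 mM KPO4, compound preincubated 10 min, then NADPH regeneration system for 60 min at room temperature. Luciferin read by luminescence; normalized to 1.43 uM quinidine.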
# [7] = molecular target: Cytochrome P450 2C19 (Homo sapiens) (UniProt P33261); test: qHTS Assay for Inhibitors and Substrates of Cytochrome P450 2C19 (AID 899); also: nearly all actives have a fitted effect of over 60% in size
# Procedure, shortened: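 Signal comes from luciferase acting on luciferin released by CYP2C19-mediated hydroxylation of Luciferin-H EGE, 10uM (KM). Assay mix: 5nM enzyme, 50mM KPO4; 60 min at 37C with NADPH regeneration. Data normalized against 57uM ketoconazole.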
# [8] = molecular target: Mitogen-activated protein kinase 10 (Mus musculus) (UniProt Q61831); test: JNK3 AlphaScreen Assay (AID 530; active = well fitted curve in either direction with a large enough effect, not every such curve was filed as active;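 also: kinase came from lysate of stimulated human HepG2 cells; signal reports phosphorylation of biotinylated GST-cJun 1-79 at Ser73 with 10 µM ATP; series mostly up to about 57 µM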)
# Procedure, shortened: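 qHTS format: compounds tested as titrations against IL-1beta/TNF-alpha-activated HepG2 lysate JNK3 with biotin-GST-cJun substrate and 10 uM ATP at room temperature. Loss of anti-phospho-cJun AlphaScreen signal indicates inhibition.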
# [9] = molecular target: Cytochrome P450 3A4 (Homo sapiens) (UniProt P08684); test: qHTS Assay for Activators of Cytochrome P450 3A4 (AID 885); also: nearly all actives have a fitted effect of over 65% in size
# Procedure, shortened: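 Signal was normalized against complete inhibition by 57 uM ketoconazole. The reaction used 20nM CYP3A4 with 25uM Luciferin-PPXE, 10-min compound preincubation and a 60-min NADPH-supported step at RT.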
# [10] = molecular target: Cytochrome P450 3A4 (Homo sapiens) (UniProt P08684); test: qHTS Assay for Inhibitors and Substrates of Cytochrome P450 3A4 (AID 884); also: nearly all actives have a fitted effect of over 50% in size; also: potency is read from the fitted curve at half-maximal effect
# Procedure, shortened: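 20 nM human CYP3A4 with 25 uM Luciferin-PPXE (at KM) in 200 mM KPO4, preincubated 10 min with compound; NADPH regeneration started a 60 min RT reaction. Luciferin detected by luminescence, normalized to 57 uM ketoconazole as full inhibition.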
# [11] = Confirmation and Secondary Assay for Modulators of Hemoglobin Beta Chain Splicing at IVS2 654 locus (AID 910);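 also: HeLa cells stably carrying EGFP split by mutant beta-globin IVS2-654 intron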
# Procedure, shortened: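 HeLa cells stably expressing EGFP interrupted by β-globin IVS2-654 intron, seeded overnight in Opti-MEM/2% FCS, then treated 2 days at 37 °C. Restored splicing read as total peak GFP intensity per well by laser scanning cytometry (488 nm excitation, 500–520 nm emission); 500 nM antisense PNA as control.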
# [12] = Confirmation and Secondary Assay for Modulators of Hemoglobin Beta Chain Splicing at IVS2 705 locus (AID 930);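 also: HeLa cells stably expressing the EGFP-705 splicing reporter; GFP fluorescence per well restored by corrected splicing of the IVS2-705 intron in EGFP; series mostly up to about 46 µM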
# Procedure, shortened: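 HeLa EGFP-705 reporter; 500 cells/well, o/n 37C 5% CO2; cpd 2 d; 488 ex/500-520 em laser scan; total peak GFP intensity/well. Ref: 500 nM […] antisense PNA.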
# [13] = molecular target: Ubiquitin carboxyl-terminal hydrolase 1 (Homo sapiens) (UniProt O94782); test: Inhibitors of USP1/UAF1: Pilot qHTS (AID 504865); also: potency is read from the fitted curve at half-maximal effect; nearly all actives have a fitted effect of over 35% in size
# Procedure, shortened: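 Enzyme-free wells gave the negative control, while test wells held 1nM USP1/UAF1 preincubated with compound for 15 min at room temperature. Ub-Rho at 150nM final started the reaction, and fluorescence at 480/540 nm was recorded kinetically.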
# [14] = molecular target: Cytochrome P450 2C9 (Homo sapiens) (UniProt P11712); test: qHTS Assay for Inhibitors and Substrates of Cytochrome P450 2C9 (AID 883); also: nearly all actives have a fitted effect of over 60% in size
# Procedure, shortened: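 Signal: luciferase luminescence reporting luciferin produced by CYP2C9. Conditions: 10nM enzyme, Luciferin-H 100uM at KM, 25mM KPO4, 37C, 60 min NADPH-driven reaction. Reference: 57uM sulphaphenazole as 100% inhibition.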
# Cytochrome P450 2C19 (Homo sapiens), sequence (P33261 whole entry, looked up): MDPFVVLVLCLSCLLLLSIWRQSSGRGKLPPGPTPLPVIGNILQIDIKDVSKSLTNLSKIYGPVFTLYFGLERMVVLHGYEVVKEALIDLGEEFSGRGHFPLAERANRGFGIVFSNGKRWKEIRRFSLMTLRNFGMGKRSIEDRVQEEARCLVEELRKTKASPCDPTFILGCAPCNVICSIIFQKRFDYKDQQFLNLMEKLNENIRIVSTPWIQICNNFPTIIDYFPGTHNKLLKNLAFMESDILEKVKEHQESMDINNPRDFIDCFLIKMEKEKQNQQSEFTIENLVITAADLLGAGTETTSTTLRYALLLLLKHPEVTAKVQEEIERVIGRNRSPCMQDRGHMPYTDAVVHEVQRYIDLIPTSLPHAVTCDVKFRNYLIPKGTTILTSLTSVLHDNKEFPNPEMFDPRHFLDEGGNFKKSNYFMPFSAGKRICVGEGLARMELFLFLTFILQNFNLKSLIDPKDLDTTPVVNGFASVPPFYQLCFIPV
# 3',5'-cyclic-AMP phosphodiesterase 4B (Homo sapiens), sequence (Q07343 whole entry, looked up): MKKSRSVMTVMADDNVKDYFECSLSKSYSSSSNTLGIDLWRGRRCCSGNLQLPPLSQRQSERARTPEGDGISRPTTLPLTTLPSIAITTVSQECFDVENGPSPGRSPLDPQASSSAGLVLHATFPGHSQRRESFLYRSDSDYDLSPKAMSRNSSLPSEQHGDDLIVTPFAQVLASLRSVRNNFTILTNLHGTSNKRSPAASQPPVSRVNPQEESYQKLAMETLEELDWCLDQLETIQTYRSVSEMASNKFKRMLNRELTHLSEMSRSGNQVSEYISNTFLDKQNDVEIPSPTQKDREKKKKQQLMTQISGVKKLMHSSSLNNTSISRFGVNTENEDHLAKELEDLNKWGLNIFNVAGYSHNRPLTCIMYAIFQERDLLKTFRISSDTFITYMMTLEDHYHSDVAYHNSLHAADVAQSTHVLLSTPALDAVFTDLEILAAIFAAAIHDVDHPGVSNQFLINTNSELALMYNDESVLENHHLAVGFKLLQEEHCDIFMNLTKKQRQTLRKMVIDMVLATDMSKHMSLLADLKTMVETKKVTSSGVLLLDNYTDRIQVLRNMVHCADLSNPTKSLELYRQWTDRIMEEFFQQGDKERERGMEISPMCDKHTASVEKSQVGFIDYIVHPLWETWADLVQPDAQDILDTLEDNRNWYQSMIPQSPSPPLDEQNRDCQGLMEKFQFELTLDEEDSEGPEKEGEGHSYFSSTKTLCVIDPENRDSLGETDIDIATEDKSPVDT
# Cytochrome P450 3A4 (Homo sapiens), sequence (P08684 whole entry, looked up): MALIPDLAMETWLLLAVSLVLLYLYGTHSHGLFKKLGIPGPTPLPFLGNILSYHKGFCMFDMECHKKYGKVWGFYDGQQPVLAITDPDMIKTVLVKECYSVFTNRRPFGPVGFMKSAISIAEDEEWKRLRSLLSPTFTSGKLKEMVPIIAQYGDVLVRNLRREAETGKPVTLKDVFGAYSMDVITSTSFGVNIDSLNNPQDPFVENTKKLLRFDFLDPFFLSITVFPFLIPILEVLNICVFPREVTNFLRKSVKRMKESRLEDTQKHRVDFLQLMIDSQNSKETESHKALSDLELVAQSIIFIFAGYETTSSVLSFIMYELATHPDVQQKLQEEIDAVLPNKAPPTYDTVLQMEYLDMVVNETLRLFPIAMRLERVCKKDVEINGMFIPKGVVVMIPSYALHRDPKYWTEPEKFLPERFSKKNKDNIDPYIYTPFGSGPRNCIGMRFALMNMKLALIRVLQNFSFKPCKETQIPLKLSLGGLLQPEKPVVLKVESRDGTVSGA
# Cytochrome P450 2D6 (Homo sapiens), sequence (P10635 whole entry, looked up): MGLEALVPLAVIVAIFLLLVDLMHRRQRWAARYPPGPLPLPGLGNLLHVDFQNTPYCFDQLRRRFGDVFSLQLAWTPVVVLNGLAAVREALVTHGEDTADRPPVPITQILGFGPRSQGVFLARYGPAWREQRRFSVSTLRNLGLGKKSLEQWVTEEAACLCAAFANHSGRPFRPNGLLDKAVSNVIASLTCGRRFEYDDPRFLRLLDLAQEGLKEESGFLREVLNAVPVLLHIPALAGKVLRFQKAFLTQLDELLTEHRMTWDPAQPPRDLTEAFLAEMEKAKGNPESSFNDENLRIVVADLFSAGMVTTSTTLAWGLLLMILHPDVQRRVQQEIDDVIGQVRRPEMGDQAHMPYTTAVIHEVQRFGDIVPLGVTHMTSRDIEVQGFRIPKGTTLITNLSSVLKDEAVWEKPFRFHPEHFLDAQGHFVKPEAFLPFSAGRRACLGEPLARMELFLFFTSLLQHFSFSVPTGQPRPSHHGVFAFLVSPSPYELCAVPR
# Ubiquitin carboxyl-terminal hydrolase 1 (Homo sapiens), sequence (O94782 whole entry, looked up): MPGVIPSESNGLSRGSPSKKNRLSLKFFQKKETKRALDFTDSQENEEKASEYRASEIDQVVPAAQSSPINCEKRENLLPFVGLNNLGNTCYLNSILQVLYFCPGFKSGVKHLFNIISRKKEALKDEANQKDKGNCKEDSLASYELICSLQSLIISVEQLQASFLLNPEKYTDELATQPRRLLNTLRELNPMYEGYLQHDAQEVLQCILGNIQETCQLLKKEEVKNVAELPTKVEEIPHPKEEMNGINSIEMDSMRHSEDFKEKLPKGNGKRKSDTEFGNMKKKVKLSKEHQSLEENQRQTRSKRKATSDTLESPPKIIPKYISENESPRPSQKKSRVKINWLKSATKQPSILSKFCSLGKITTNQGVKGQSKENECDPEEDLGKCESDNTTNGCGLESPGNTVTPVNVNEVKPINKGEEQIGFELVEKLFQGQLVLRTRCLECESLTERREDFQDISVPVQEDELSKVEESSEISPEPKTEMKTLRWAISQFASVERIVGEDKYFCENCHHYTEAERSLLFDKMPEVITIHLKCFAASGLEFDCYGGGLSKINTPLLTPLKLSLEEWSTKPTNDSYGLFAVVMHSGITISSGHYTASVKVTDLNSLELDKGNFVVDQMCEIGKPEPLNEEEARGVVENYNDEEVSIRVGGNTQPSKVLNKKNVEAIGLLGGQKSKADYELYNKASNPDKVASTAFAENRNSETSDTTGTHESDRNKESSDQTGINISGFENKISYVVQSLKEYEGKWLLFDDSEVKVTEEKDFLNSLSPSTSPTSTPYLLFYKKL
# Cytochrome P450 2C9 (Homo sapiens), sequence (P11712 whole entry, looked up): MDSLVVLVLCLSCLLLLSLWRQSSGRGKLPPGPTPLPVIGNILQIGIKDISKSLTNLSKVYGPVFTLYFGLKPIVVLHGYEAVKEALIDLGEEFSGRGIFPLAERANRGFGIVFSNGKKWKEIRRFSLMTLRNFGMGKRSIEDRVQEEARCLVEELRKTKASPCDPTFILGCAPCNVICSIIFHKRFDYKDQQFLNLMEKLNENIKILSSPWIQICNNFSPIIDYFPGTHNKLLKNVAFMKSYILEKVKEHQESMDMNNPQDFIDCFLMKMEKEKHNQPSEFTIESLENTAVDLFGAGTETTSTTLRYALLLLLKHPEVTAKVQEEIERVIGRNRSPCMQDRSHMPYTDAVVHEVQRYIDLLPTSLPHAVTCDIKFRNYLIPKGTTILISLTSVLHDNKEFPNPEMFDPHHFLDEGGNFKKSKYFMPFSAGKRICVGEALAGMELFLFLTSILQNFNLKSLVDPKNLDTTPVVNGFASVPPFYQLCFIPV
compound,measurement,setting,value
COC(=O)C1=C(C(=O)OC)[C@@H]2N(C)c3ccccc3[C@@]23C[C@@H](CO)N=C3N1,Potency,[1],inactive
same,Potency,[2],inactive
same,Potency,[3],inactive
same,Potency,[4],inactive
CC(C)[C@@H](CC(=O)N[C@@H]1CCNC[C@H]1C(=O)N[C@H](CC(=O)N[C@@H](CCC(=O)O)CC(=O)O)Cc1c[nH]c2ccccc12)NC(=O)C[C@H](CO)NC(=O)[C@@H]1CNCC[C@H]1N,Potency,[5],inactive
same,Potency,[6],inactive
same,Potency,[7],inactive
COC(=O)C1=C(C)N(Cc2ccccc2)C(=O)N[C@H]1c1cccc(F)c1,Potency,[1],inactive
same,Potency,[2],inactive
same,Potency,[3],inactive
same,Potency,[4],inactive
COC(=O)[C@H]1C[C@@H]1[C@H](NC(=O)c1cnccn1)c1ccccc1,Potency,[8],inactive
same,Potency,[5],inactive
same,Potency,[9],inactive
NCCC[C@@H](CC(=O)N[C@@H]1CCCC[C@H]1C(=O)N[C@H](CC(=O)N[C@@H](CCC(=O)O)CC(=O)O)Cc1ccccc1)NC(=O)C[C@H](Cc1ccccc1)NC(=O)[C@@H]1CCCC[C@H]1N,Potency,[6],inactive
same,Potency,[7],inactive
COC(=O)[C@@H]1C[C@H]1[C@@H](NS(=O)(=O)c1ccc(-c2ccccc2)cc1)c1ccccc1,Potency,[8],inactive
same,Potency,[5],inactive
CO/N=C(/C(=O)N[C@H]1C(=O)N2C(C(=O)O)=C(COC(C)=O)CSC12)c1csc(N)n1 (some centres undefined),Potency,[10],inactive
same,Potency,[11],inactive
same,Potency,[12],inactive
same,Potency,[13],39.8 µM (active)
COC(=O)[C@@H]1C[C@H]1[C@@H](NC(=O)c1cc(C)nn1C)c1ccccc1,Potency,[8],inactive
same,Potency,[5],inactive
same,Potency,[9],inactive
NCCC[C@@H](CC(=O)N[C@@H]1CCCC[C@H]1C(=O)N[C@H](CC(=O)N[C@@H](CCC(=O)O)CC(=O)O)Cc1ccccc1)NC(=O)C[C@H](CO)NC(=O)[C@@H]1CCCC[C@H]1N,Potency,[5],inactive
same,Potency,[6],inactive
same,Potency,[7],inactive
O=C(NCCF)[C@H]1C[C@@H]1[C@H](NP(=O)(c1ccccc1)c1ccccc1)c1ccccc1,Potency,[8],inactive
same,Potency,[5],inactive
CC[C@H]1C2=C3C(CC[C@H]4C(OCc5ccc(F)cc5C(F)(F)F)OC[C@](C)([C@@H]34)N(C(=O)OC(C)(C)C)C2)C(COC)C1COC (some centres undefined),Potency,[8],inactive
same,Potency,[5],inactive
same,Potency,[9],inactive
COC(=O)[C@@]1(Cc2ccc(OC)cc2)[C@H]2c3cc(C(=O)N4CCCC4)n(CCSCCO)c3C[C@H]2CN1C(=O)c1ccccc1,Potency,[8],inactive
same,Potency,[5],inactive
CC(C)[C@@H](CC(=O)N[C@@H]1CCCC[C@H]1C(=O)N[C@H](CC(=O)N[C@@H](CCC(=O)O)CC(=O)O)Cc1ccccc1)NC(=O)C[C@H](Cc1c[nH]c2ccccc12)NC(=O)[C@@H]1CNCC[C@H]1N,Potency,[5],inactive
same,Potency,[6],inactive
same,Potency,[7],inactive
COC(=O)C1(Cc2ccccc2)C=C2C(=C(C(C)C)C(=O)C2C)CN1 (centres undefined),Potency,[8],inactive
same,Potency,[5],inactive
same,Potency,[10],7.94 µM (active)
same,Potency,[9],inactive
CC(C)C[C@@H](CC(=O)N[C@@H](CCCN)CC(=O)N[C@@H]1CCNC[C@H]1C(=O)N[C@H](CC(=O)N[C@@H](CCC(=O)O)CC(=O)O)CC(C)C)NC(=O)[C@@H]1CNCC[C@H]1N,Potency,[8],inactive
same,Potency,[5],inactive
same,Potency,[6],inactive
same,Potency,[7],inactive
C[C@@H](C(=O)Nc1ccc2ccccc2c1)[C@@H]1C[C@@]1(C)[C@@H](NS(=O)(=O)c1ccc2ccccc2c1)c1ccccc1,Potency,[8],inactive
same,Potency,[14],inactive
same,Potency,[9],inactive
COCCn1c(C(=O)N2CCCC2)cc2c1C[C@H]1CN(C(=O)c3ccccc3)[C@@](Cc3ccc(F)cc3)(C(=O)OC)[C@@H]21,Potency,[8],inactive
same,Potency,[5],inactive
COC(=O)C1(C)C=C2C(=C(c3ccccc3)C(=O)C2C)CN1 (centres undefined),Potency,[8],inactive
same,Potency,[5],inactive
same,Potency,[9],inactive
